In PubChem BioAssay AID1159580 (chemical genetic matrix, 2015):
The campaign covered roughly 5,500 compounds. About 2,000 (36%) were called active. Roughly 18% stayed inconclusive and do not appear here. Rule as the data show it: active = normalized growth mostly below about 0.91 (no sharp cut-off); inconclusive = no clear call, values can overlap the other calls; inactive = mostly above about 0.92. Some of the results follow.

Experiment: chemical genetic growth profiling, strain panel (AID 1159580);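 also: tested at 20 µM; growth read once vehicle control cultures reached saturation at 30 °C; 1 = growth at the plate median or of vehicle wells; lower values mean less growth of the strain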
Conditions: growth OD

Measured: normalized growth

CCCCOc1cc(C(=O)NCCN(CC)CC)c2ccccc2n1
inactive: S. cerevisiae deletion strains, locus YJR075W, strain HOC1, active compounds read low 0.999 | S. cerevisiae deletion strains, locus YKL009W, strain mrt4, active compounds read low 1 | S. cerevisiae deletion strains, locus YKL068W, active compounds read low 0.994 | S. cerevisiae deletion strains, locus YKL085W, strain MDH1 (second series), active compounds read low 0.989 | S. cerevisiae deletion strains, locus YKL085W, strain MDH1, active compounds read low 0.989 | S. cerevisiae deletion strains, locus YKL160W, strain elf1, active compounds read low 0.964 | S. cerevisiae deletion strains, locus YKR001C, strain vps1, active compounds read low 1.01 | S. cerevisiae deletion strains, locus YKR026C, strain gcn3, active compounds read low 0.962 | S. cerevisiae deletion strains, locus YKR091W, strain srl3, active compounds read low 0.973 | S. cerevisiae deletion strains, locus YLL001W, strain dnm1, active compounds read low 0.939 | S. cerevisiae deletion strains, locus YLL026W, active compounds read low 0.981 | S. cerevisiae deletion strains, locus YLL041C, strain sdh2, active compounds read low 0.956 | S. cerevisiae deletion strains, locus YLR027C, strain aat2, active compounds read low 0.97 | S. cerevisiae deletion strains, locus YLR039C, strain RIC1, active compounds read low 1.13 | S. cerevisiae deletion strains, locus YLR058C, strain SHM2, active compounds read low 1.01 | S. cerevisiae deletion strains, locus YLR102C, strain apc9, active compounds read low 0.99 | S. cerevisiae deletion strains, locus YLR113W, strain HOG1, active compounds read low 1.02 | S. cerevisiae deletion strains, locus YLR221C, strain rsa3, active compounds read low 1.02 | S. cerevisiae deletion strains, locus YLR258W, strain gsy2, active compounds read low 1 | S. cerevisiae deletion strains, locus YLR262C, strain YPT6 (second series), active compounds read low 0.956 | S. cerevisiae deletion strains, locus YLR262C, strain YPT6, active compounds read low 1.14 | S. cerevisiae deletion strains, locus YLR268W, strain sec22, active compounds read low 1 | S. cerevisiae deletion strains, locus YLR320W, strain mms22, active compounds read low 1.02 | S. cerevisiae deletion strains, locus YLR330W, strain CHS5, active compounds read low 1.01 | S. cerevisiae deletion strains, locus YLR342W, strain FKS1 (second series), active compounds read low 1.02 | S. cerevisiae deletion strains, locus YLR342W, strain FKS1, active compounds read low 0.957 | S. cerevisiae deletion strains, locus YLR357W, strain rsc2, active compounds read low 0.94 | S. cerevisiae deletion strains, locus YLR370C, strain arc18, active compounds read low 0.971 | S. cerevisiae deletion strains, locus YLR371W, strain rom2, active compounds read low 0.99 | S. cerevisiae deletion strains, locus YLR384C, strain iki3, active compounds read low 0.959 | S. cerevisiae deletion strains, locus YLR418C, strain cdc73, active compounds read low 0.984 | S. cerevisiae deletion strains, locus YML016C, strain PPZ1, active compounds read low 1.01 | S. cerevisiae deletion strains, locus YML032C, strain rad52, active compounds read low 0.989 | S. cerevisiae deletion strains, locus YML120C, strain ndi1, active compounds read low 0.969 | S. cerevisiae deletion strains, locus YML124C, strain tub3, active compounds read low 0.994 | S. cerevisiae deletion strains, locus YMR058W, strain fet3, active compounds read low 0.968 | S. cerevisiae deletion strains, locus YMR078C, strain ctf18, active compounds read low 0.991 | S. cerevisiae deletion strains, locus YMR125W, strain sto1, active compounds read low 0.931 | S. cerevisiae deletion strains, locus YMR129W, active compounds read low 0.982 | S. cerevisiae deletion strains, locus YMR205C, strain PFK2, active compounds read low 0.972 | S. cerevisiae deletion strains, locus YMR223W, strain ubp8, active compounds read low 0.987 | S. cerevisiae deletion strains, locus YMR231W, strain pep5, active compounds read low 0.96 | S. cerevisiae deletion strains, locus YMR263W, strain SAP30, active compounds read low 1 | S. cerevisiae deletion strains, locus YMR307W, strain GAS1, active compounds read low 1.1 | S. cerevisiae deletion strains, locus YNL067W, strain RPL9B, active compounds read low 0.995 | S. cerevisiae deletion strains, locus YNL071W, strain lat1, active compounds read low 0.985 | S. cerevisiae deletion strains, locus YNL128W, strain TEP1, active compounds read low 1 | S. cerevisiae deletion strains, locus YNL153C, strain GIM3, active compounds read low 0.994 | S. cerevisiae deletion strains, locus YNL183C, strain NPR1, active compounds read low 0.975 | S. cerevisiae deletion strains, locus YNL209W, strain ssb2, active compounds read low 0.985 | S. cerevisiae deletion strains, locus YNL233W, strain BNI4, active compounds read low 0.997 | S. cerevisiae deletion strains, locus YNL248C, strain rpa49, active compounds read low 0.979 | S. cerevisiae deletion strains, locus YNL250W, strain rad50, active compounds read low 0.996 | S. cerevisiae deletion strains, locus YNL271C, strain bni1, active compounds read low 0.991 | S. cerevisiae deletion strains, locus YNL298W, strain CLA4, active compounds read low 0.998 | S. cerevisiae deletion strains, locus YNL307C, strain MCK1, active compounds read low 0.984 | S. cerevisiae deletion strains, locus YNL322C, strain KRE1 (second series), active compounds read low 0.951 | S. cerevisiae deletion strains, locus YNL322C, strain KRE1, active compounds read low 1 | S. cerevisiae deletion strains, locus YNR049C, strain mso1, active compounds read low 0.967 | S. cerevisiae deletion strains, locus YNR052C, strain pop2, active compounds read low 0.985 | S. cerevisiae deletion strains, locus YOL012C, strain htz1 0.896 | S. cerevisiae deletion strains, locus YOL147C, strain pex11, active compounds read low 0.998 | S. cerevisiae deletion strains, locus YOR001W, strain rrp6, active compounds read low 0.935 | S. cerevisiae deletion strains, locus YOR061W, strain CKA2, active compounds read low 1.01 | S. cerevisiae deletion strains, locus YOR069W, strain VPS5, active compounds read low 1 | S. cerevisiae deletion strains, locus YOR070C, strain gyp1, active compounds read low 0.991 | S. cerevisiae deletion strains, locus YOR080W, strain dia2, active compounds read low 0.962 | S. cerevisiae deletion strains, locus YOR083W, strain WHI5, active compounds read low 0.967 | S. cerevisiae deletion strains, locus YOR106W, strain vam3, active compounds read low 0.966 | S. cerevisiae deletion strains, locus YOR136W, strain idh2, active compounds read low 0.998 | S. cerevisiae deletion strains, locus YOR144C, strain elg1, active compounds read low 0.992 | S. cerevisiae deletion strains, locus YOR184W, strain ser1, active compounds read low 0.995 | S. cerevisiae deletion strains, locus YOR231W, strain MKK1, active compounds read low 1.03 | S. cerevisiae deletion strains, locus YOR265W, strain rbl2, active compounds read low 0.976 | S. cerevisiae deletion strains, locus YOR270C, strain vph1, active compounds read low 0.933 | S. cerevisiae deletion strains, locus YOR290C, strain snf2, active compounds read low 0.977 | S. cerevisiae deletion strains, locus YOR316C, strain cot1, active compounds read low 0.996 | S. cerevisiae deletion strains, locus YPL051W, strain arl3, active compounds read low 0.989 | S. cerevisiae deletion strains, locus YPL055C, strain LGE1, active compounds read low 1.02 | S. cerevisiae deletion strains, locus YPL078C, strain atp4, active compounds read low 0.936 | S. cerevisiae deletion strains, locus YPL106C, strain sse1, active compounds read low 0.921 | S. cerevisiae deletion strains, locus YPL240C, strain hsp82, active compounds read low 0.962 | S. cerevisiae deletion strains, locus YPL256C, strain CLN2, active compounds read low 1.01 | S. cerevisiae deletion strains, locus YPR119W, strain clb2, active compounds read low 0.994 | S. cerevisiae deletion strains, locus YPR141C, strain kar3, active compounds read low 1 | S. cerevisiae deletion strains, locus YPR163C, strain tif3, active compounds read low 1 | S. cerevisiae deletion strains, locus YPR167C, strain met16, active compounds read low 0.986 | S. cerevisiae deletion strains, strain wtn01, active compounds read low 1.02 | S. cerevisiae strains, strain wild type, active compounds read low 1
